Screens from PubChem.
Compounds with a hit are over-represented: about 1.3% of the library has one in this group of screens.
TRPV1 agonist: agonists of human vanilloid receptor 1 (TRPV1). Q8NER1. TRPV1-expressing cells, Fluo-8 calcium influx, agonist mode. activation, % at 8.33 µM. 320,000 compounds, 0.19% hits; in the data active = activation above about 80%; inconclusive = between about 30% and that limit
Target sequence (Q8NER1 whole entry, looked up): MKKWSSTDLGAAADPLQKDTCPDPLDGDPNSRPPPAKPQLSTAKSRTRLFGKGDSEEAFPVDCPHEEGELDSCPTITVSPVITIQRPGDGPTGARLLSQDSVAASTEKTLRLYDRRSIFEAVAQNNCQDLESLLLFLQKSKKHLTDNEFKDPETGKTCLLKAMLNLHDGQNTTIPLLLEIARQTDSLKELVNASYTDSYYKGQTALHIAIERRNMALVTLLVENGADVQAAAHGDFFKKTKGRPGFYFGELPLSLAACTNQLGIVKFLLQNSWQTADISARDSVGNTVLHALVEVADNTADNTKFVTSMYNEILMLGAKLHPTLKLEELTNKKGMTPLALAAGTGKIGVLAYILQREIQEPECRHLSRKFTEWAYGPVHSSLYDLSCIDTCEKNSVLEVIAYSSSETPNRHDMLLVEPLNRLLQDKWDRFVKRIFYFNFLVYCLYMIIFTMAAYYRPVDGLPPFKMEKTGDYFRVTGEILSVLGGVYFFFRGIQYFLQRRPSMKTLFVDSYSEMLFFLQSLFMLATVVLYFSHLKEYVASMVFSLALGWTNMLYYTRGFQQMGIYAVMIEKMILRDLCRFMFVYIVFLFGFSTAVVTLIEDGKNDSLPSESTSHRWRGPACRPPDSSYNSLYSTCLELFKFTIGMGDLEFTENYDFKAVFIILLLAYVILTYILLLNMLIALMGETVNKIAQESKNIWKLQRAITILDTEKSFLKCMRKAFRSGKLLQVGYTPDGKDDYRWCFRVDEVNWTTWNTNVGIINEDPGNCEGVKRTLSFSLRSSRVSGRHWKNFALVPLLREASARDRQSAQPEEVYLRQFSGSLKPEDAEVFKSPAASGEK
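Fluo-8 calcium influx in TRPV1-expressing cells, kinetic read (ex 480/em 520 nm). Compound added and read 3 min for agonist activity, followed by capsaicin at EC20 final and 2 min further read for enhancement.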
KCNH2 WT inh: KCNH2 (human, wildtype) channel inhibition; U2OS, BacMam KCNH2, thallium flux FluxOr; hits give low values; Q12809; AID 720551; 340,000 compounds, 0.37% hits; activity change, % at 1.84 µM;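 active = maximum activity change below -70%; inconclusive = maximum activity change between -70% and -50%; inactive = maximum activity change above -50%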
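U2OS cells were transduced with wild-type KCNH2 virus (2.03 x 10^8 / mL) for 4 h at room temperature, then cultured overnight at 37 C. Thallium flux was read with FluxOr dye. Rate constants were normalized to DMSO controls.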
TRPV1 PAM: enhances activation of the human vanilloid receptor TRPV1; TRPV1-expressing cells, Fluo-8 calcium influx, capsaicin EC20 potentiation; Q8NER1; potentiation, % at 8.33 µM; 320,000 compounds, 0.02% hits; in the data active = potentiation above about 80%; inconclusive = between about 30% and that limit
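TRPV1-expressing cells were cultured overnight at 35.5C and loaded with Fluo-8 calcium dye for 40 to 90 min at room temperature. After a 10 s baseline, compound was added and calcium influx was read kinetically for 3 min (ex 480/em 520 nm).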
KCNH2 3.1 inh: KCNH2 3.1 (human) potassium channel inhibition; U2OS KCNH2 3.1, thallium flux FluxOr; hits give low values; activity change, % (tested at about 1.8 µM); 340,000 compounds, 0.95% hits;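 active = maximum activity change below -70%; inconclusive = maximum activity change from -70% to -50%; inactive = maximum activity change above -50%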;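 also: thallium influx rate constant from kinetic fluorescence after stimulation buffer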
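Virally transduced U2OS (3.1 isoform, 4 h infection in dark at RT) → overnight 37 C → FluxOr + Red40 in HBSS/HEPES, 45 min → stimulation buffer, 2 min kinetic read → rate constant vs DMSO controls.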
Large screens that a line does not name were inactive.

O=C(CNC(=O)c1ccco1)OCC(=O)c1ccc([N+](=O)[O-])cc1	none
COc1ccccc1N1CCN(Cc2nc(N)nc(Nc3ccc(C)c(Cl)c3)n2)CC1	KCNH2 3.1 inh -106
CCCCNc1c(N)n(CC(C)C)c(=O)[nH]c1=O	none
O=C(COC(=O)c1cccc(F)c1)Nc1ccc(Cl)cn1	none (no result: TRPV1 agonist, TRPV1 PAM)
CCC1CCCCN1C(=O)COC(=O)c1cc(C)nc2ccccc12 (stereo unspecified)	none
Cc1ccc(CNC(=O)C2CC(c3ccccc3C(F)(F)F)=NO2)cc1 (stereo unspecified)	KCNH2 3.1 inh -158.3
Cc1ccc(C)c(SCC(=O)NC(=O)Nc2ccc3c(c2)OCCO3)c1	KCNH2 WT inh -79
O=C(CCc1ccncc1)N1CCCC(Nc2ccc(F)cc2)C1 (stereo unspecified)	none
Cc1cccc(Nc2ncccc2C(=O)NCc2cccs2)c1C	KCNH2 3.1 inh -73
Cc1noc(C)c1C(=O)OCC(=O)NC1CCCCC1C (stereo unspecified)	none
CCOC(=O)N1CCC(NC(=O)CC2C(=O)NCCN2Cc2cccc(F)c2F)CC1 (stereo unspecified)	none
CCNC(=S)N1CCN(c2ccc([N+](=O)[O-])cc2)CC1	none
CCOC(=O)CC(=O)CSc1nc2c(cc1C#N)CCCCCC2	KCNH2 WT inh -116
CC(Oc1ccc(Br)cc1)C(=O)N1CCN(c2ccccn2)CC1 (stereo unspecified)	TRPV1 agonist inconclusive
Cc1cc(S(=O)(=O)Nc2cccnc2)c(C)s1	KCNH2 3.1 inh -72
Nc1cc(N)c2c(c1)C(=O)c1ccccc1-2	KCNH2 WT inh -131, KCNH2 3.1 inh -198 (no result: TRPV1 agonist, TRPV1 PAM)
O=[N+]([O-])c1ccc(N2CCN(Cc3ccccc3)CC2)c(S(=O)(=O)N2CCOCC2)c1	KCNH2 3.1 inh -73
CCC1Nc2ncnc(N3CCN(c4ccccc4)CC3)c2N(Cc2ccc(Br)cc2)C1=O (stereo unspecified)	TRPV1 agonist inconclusive, KCNH2 3.1 inh -88
O=C(NCc1cccnc1)c1ccc(-c2ccc(Cl)cc2)o1	TRPV1 agonist 86 (no result: KCNH2 WT inh)
CC1CCCCC1NC(=O)c1cccc(NC2=NC3CS(=O)(=O)CC3S2)c1 (stereo unspecified)	none
CN(C)c1nc(N)c2nccnc2n1	none (no result: TRPV1 agonist, TRPV1 PAM)
OC(CN1CCN(C(c2ccccc2)c2ccccc2)CC1)c1ccc(Br)cc1 (stereo unspecified)	KCNH2 WT inh -103.1, KCNH2 3.1 inh -103.9
COc1ccc(-c2coc3cc(OC4OC(CO)C(O)C(O)C4O)cc(O)c3c2=O)cc1 (stereo unspecified)	none
S=C(Nc1ccccc1Cl)N(Cc1ccccc1)Cc1ccccn1	TRPV1 PAM 132.2
CC1CCc2sc3ncn4nc(C(=O)NCc5ccco5)nc4c3c2C1 (stereo unspecified)	KCNH2 3.1 inh -77
COC(=O)c1[nH]c2ccccc2c1Sc1ccccc1	TRPV1 agonist inconclusive
CN(C(=O)c1cccc(NC(=O)Cc2ccc([N+](=O)[O-])cc2)c1)C1CC1	none (no result: TRPV1 agonist, TRPV1 PAM)
O=C(COC(=O)CNC(=O)c1ccc(Cl)cc1Cl)NC1CCCCCCC1	none
COc1ccccc1C(=O)NCCC(=O)N1CCN(C(C)=O)CC1	none
Cc1ccc2nc(NC(=O)c3ccc4c(c3)OCO4)sc2c1	TRPV1 agonist 82
COc1ccc(C(=O)n2nc(-c3ccco3)nc2SC)cc1OC	KCNH2 WT inh -132, KCNH2 3.1 inh -177
COCCN(Cc1cc2cc(C)ccc2[nH]c1=O)S(=O)(=O)c1ccc(Cl)cc1	none
CCSc1nc2ccccc2c(=O)n1C1CCOC(C)(C)C1 (stereo unspecified)	KCNH2 3.1 inh -91
Cc1[nH]n(-c2ccccc2)c(=O)c1N=Nc1ccc(F)cc1	KCNH2 3.1 inh -79
COc1cccc(CN(C)C(=O)c2ccccc2SCC(=O)N2CCCC2)c1	none
Cc1nn(C)cc1S(=O)(=O)Nc1ccc2c(c1)OCCO2	none
CC(C)C[C@@H](CN1CCCC1CN1C(=S)NC[C@@H]1Cc1ccc(O)cc1)N1C[C@H](Cc2ccccc2)N(CCc2ccccc2)C1=S (stereo partly specified)	KCNH2 WT inh -71 (no result: TRPV1 agonist, TRPV1 PAM)
COc1ccc(Nc2nc(N3CCCCC3)c3ccccc3n2)cc1	none
CCCCOc1ccc(CSC2=NCCN2)cc1[N+](=O)[O-]	KCNH2 3.1 inh inconclusive
CCn1cc(C(=O)NCCc2ccccc2)c(=O)c2cc(S(=O)(=O)N3CCCC3)ccc21	TRPV1 agonist 96, KCNH2 3.1 inh inconclusive
CCCC(=O)n1nc(-c2cccnc2)nc1NCc1ccccc1	KCNH2 3.1 inh -125
CCN(c1ccccc1)S(=O)(=O)c1ccc(OC)c(NC(=O)COc2ccc(C(C)=O)cc2)c1	none
CC1CC(C)CN(CCOc2ccc(Br)cc2)C1 (stereo unspecified)	KCNH2 3.1 inh -96
COC(=O)c1ccc(CSc2nnc(-c3ccncc3)n2Cc2ccccc2)o1	KCNH2 WT inh -199.0, KCNH2 3.1 inh -172.8
O=C(CSc1ccc(-c2ccccn2)nn1)NCc1ccc(F)cc1	none
Cc1ccc2oc(=O)cc(CN3CCN(C/C=C/c4ccccc4)CC3)c2c1	KCNH2 3.1 inh -102.0
O=C(O)c1ccccc1N=Nc1c(O)[nH]c2ccc([N+](=O)[O-])cc12	KCNH2 3.1 inh -127
O=C(CCC(=O)N1CCOc2ccccc21)NCCN1CCOCC1	none
O=[N+]([O-])c1cc(-n2cnnn2)ccc1N1CCC(Cc2ccccc2)CC1	KCNH2 3.1 inh -81
O=C(c1cc(Br)c(Br)s1)N1CCOCC1	TRPV1 agonist inconclusive, KCNH2 WT inh -201
CCN(CC)c1ccc(/C=C/C(=O)c2ccc(Br)cc2)cc1	TRPV1 agonist 123, KCNH2 WT inh -167, KCNH2 3.1 inh inconclusive
Cc1cc(NC(=O)c2ccc3c(c2)OCO3)ccc1NC(=O)c1ccccc1	none
O=C1N(Cc2cccc(Cl)c2)C[C@@H]2C[C@@H](c3cccn3-c3nccs3)N3CCC[C@@]123	KCNH2 3.1 inh -86
O=C1N(Cc2cccc(Cl)c2)C[C@@H]2C[C@@H](c3cccn3-c3ccccn3)N3CCC[C@@]123	none
CC(C)(C)C(=O)OCc1nc(-c2ccc(C(F)(F)F)cc2)cs1	KCNH2 3.1 inh -93
COc1ccc(CNC(=O)CN(Cc2ccccc2F)C(=O)c2csnn2)cc1	none
O=C(Cc1ccccc1[N+](=O)[O-])Nc1ccc2c(c1)OCCO2	none
CC(C)C[C@H]1CN([C@@H](CC(C)C)CN2CCCC2CN2C(=S)NC[C@@H]2Cc2ccc(O)cc2)C(=S)N1CCc1ccccc1 (stereo partly specified)	none (no result: TRPV1 agonist, TRPV1 PAM)
O=C(Nc1c2c(nn1-c1ccc(F)cc1)CS(=O)(=O)C2)C1CCCC1	none
Cn1nc(-c2ccc(Cl)cc2)c2cc(C(=O)N3CCN(c4ccccc4)CC3)sc21	none (no result: TRPV1 agonist, TRPV1 PAM)
CCOc1ccc(NC(=O)CSc2nc3ccsc3c(=O)n2CCCCCC(=O)O)cc1	none (no result: TRPV1 agonist, TRPV1 PAM)
O=C(CNC(=S)N(CCCN1CCOCC1)Cc1cccs1)NCCCN1CCOCC1	none
